PubChem BioAssay AID485297 (National Center for Advancing Translational Sciences (NCATS), 2010)
Among all 320,000 compounds or so, about 9,100 (2.8%) were called active. Not shown: some 3% with an inconclusive outcome. Calls come from the whole dose curve; as a rule, active = well fitted activation curve with a large enough effect; inconclusive = small, poorly fitted or top-dose-only effect; inactive = no such curve, though single readings can be large or run the other way. The entries come from a sample that favours actives as a whole. A call without a number means that no potency is given here.
Potency is the fitted concentration of half-maximal effect.

Experiment: qHTS Assay for Rab9 Promoter Activators; note: nearly all actives have a fitted effect of over 60% in size
Details: Huh7 Rab9 promoter-luciferase reporter, luminescence, 24 h; series mostly up to 9.22 µM
Method in brief: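 Using Huh7 cells stably transfected with Rab9 promoter–luciferase, compounds were incubated 24 h at 37 °C, 5% CO2; luciferase luminescence was read 10 min after reagent addition.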
For `Cc1ccc(S(=O)(=O)N2CCCCC2)cc1NC(=O)[C@@H]1CCCN1C(=O)c1cccs1`, the Potency was “inactive”. With `Cc1cc(=O)oc2cc(NC(=O)C(C)Oc3ccccc3)ccc12` (stereo unspecified) the Potency was “inactive”. In the case of `CCOc1ccc2nc(C(=O)N3CCCC(C)C3)sc2c1` (stereo unspecified), the Potency is reported as 1780 nM (active). For `O=C(CCNS(=O)(=O)c1ccc(Br)cc1)NCC1CCCO1` (stereo unspecified), the Potency was “inactive”. With `COc1cc(NC(=O)c2cccs2)ccc1NC(=O)c1ccccc1Cl` the Potency was “inactive”. In the case of `Fc1ccccc1/C=N/n1c(-c2cccnc2)n[nH]c1=S`, the Potency is reported as “inactive”. With `O=C(C1CCC1)N1CCN(S(=O)(=O)c2ccc([N+](=O)[O-])cc2)CC1` the Potency was “inactive”. In the case of `O=C(Nc1nnc(-c2ccco2)o1)c1ccc(S(=O)(=O)N2CCOCC2)cc1`, the Potency is reported as “inactive”. In the case of `COc1ccc(OC)c(NC(=O)c2sc3nc(C)cc(C)c3c2N)c1`, the Potency is reported as “inactive”. With `Cc1ccc(C)c(NC(=O)COC(=O)CSc2ccccc2)c1` the Potency was “inactive”. With `O=C(Nc1cc(S(=O)(=O)N2CCOCC2)ccc1OCC(F)(F)F)c1ccc(N2CCCC2=O)cc1` the Potency was “inactive”. With `Cc1cc(C)cc(NC(=O)C(OC(=O)c2ccc(O)cc2)c2ccccc2)c1` (stereo unspecified) the Potency was “inactive”. In the case of `CC(=O)Nc1ccc(NC(=S)NC(=O)/C=C/c2ccccc2)cc1`, the Potency is reported as “inactive”. For `COc1ccccc1P(=O)(c1ccccc1)c1ccccc1NC(C)=O` (stereo unspecified), the Potency was “inactive”. With `CC(OC(=O)c1ccccc1NCCO)C(=O)Nc1ccnn1C(C)C` (stereo unspecified) the Potency was “inactive”. With `COc1ccc(OC)c(S(=O)(=O)Nc2c(C)nn(C)c2C)c1` the Potency was “inactive”. With `COc1ccc(S(=O)(=O)Nc2cc(C)on2)cc1NC(C)=O` the Potency was “inactive”. In the case of `COc1ccc2c(C)cc(SCC(=O)NCC3CCCO3)nc2c1` (stereo unspecified), the Potency is reported as “inactive”. For `Cc1ccccc1N/N=C/c1ccc(N2CCOCC2)cc1`, the Potency was 2000 nM (active). With `COc1cccc(CNC(=O)CN2C(=O)NC(Cc3ccccc3)(c3ccccc3)C2=O)c1` (stereo unspecified) the Potency was “inactive”. For `Cc1cccc(NC(=O)CN2CCN(C(=O)C3CCN(C(=O)/C=C/c4ccccc4)CC3)CC2)c1C`, the Potency was “inactive”. With `COc1ccc(CCNC(=O)COC(=O)c2cc(=O)c3ccccc3o2)cc1` the Potency was “inactive”. With `CC(C)C(=O)NCc1cc(-c2ccc(Cl)cc2)no1` the Potency was “inactive”. In the case of `O=C(Nc1cccnc1)c1noc2c1CCCCC2`, the Potency is reported as 1580 nM (active). For `Cc1cc(C)cc(NC(=O)N2CCCCCCC2)c1`, the Potency was “inactive”. In the case of `COc1ccccc1CNC(=O)COC(=O)c1sc(C)nc1C`, the Potency is reported as “inactive”. In the case of `COc1ccc2oc(-c3cccc(NC(=O)CSc4ccc(Cl)cc4)c3)nc2c1`, the Potency is reported as 3550 nM (active). In the case of `Cc1cccc(NC(=O)NC(=S)NC(=O)c2ccccc2)c1`, the Potency is reported as “inactive”. With `O=C(CCc1nc2sc3c(c2c(=O)[nH]1)CCCC3)NCC(=O)Nc1ccccc1Br` the Potency was “inactive”. For `O=C(Nc1ccccc1-c1nc2ccccc2[nH]c1=O)c1cccs1`, the Potency was “inactive”. For `CN(C(=O)CSc1nnc(C2CC2)n1C)C1CCCc2ccccc21` (stereo unspecified), the Potency was “inactive”. In the case of `Cc1ccccc1OCCC(=O)OCC(=O)NCCc1ccc(S(N)(=O)=O)cc1`, the Potency is reported as “inactive”. In the case of `O=C(c1cc(-c2cccs2)on1)N1CCCCC1`, the Potency is reported as 562 nM (active). For `Cc1nc2cc(NC(=O)Nc3cccc(F)c3)ccc2n1C`, the Potency was 89.1 nM (active). In the case of `O=C(c1cc(-c2ccccc2O)on1)N1CCCC1`, the Potency is reported as 3980 nM (active). In the case of `Cc1cccc(-n2cnc(C(=O)Nc3cccnc3)c2)n1`, the Potency is reported as 2240 nM (active). In the case of `O=S(=O)(c1ccc(SCc2ccc(Br)cc2)nc1)N1CCOCC1`, the Potency is reported as “inactive”. In the case of `CC(C)c1cc(C(N)=O)c(NC(=O)c2cccc(COc3ccc(Br)cc3)c2)s1`, the Potency is reported as 1260 nM (active). In the case of `O=C(NC1CCCCCC1)C1CCN(C(=O)c2ccc(Cl)cc2)CC1`, the Potency is reported as “inactive”. In the case of `CN1CCN(c2ccc(NC(=O)c3ccccc3)cc2)CC1`, the Potency is reported as 1580 nM (active). With `CC(=O)c1ccc(NC(=O)c2cc(-c3cccs3)on2)cc1` the Potency was “inactive”. For `O=C(CSc1ccccc1)Nc1cccc(S(=O)(=O)N2CCCCC2)c1`, the Potency was “inactive”. For `O=C(COC(=O)c1cc(S(=O)(=O)N2CCOCC2)ccc1Cl)NCCc1ccccc1`, the Potency was “inactive”. For `Nc1nc(SCC(=O)Nc2ccc(Cl)c([N+](=O)[O-])c2)n[nH]1`, the Potency was “inactive”. With `O=C(O[C@H]1[C@H](Cc2ccccc2)NS(=O)(=O)[C@H]2C[C@@H]3C=C[C@]12O3)c1ccc([N+](=O)[O-])cc1` the Potency was “inactive”. With `CC1(NC(=O)CCS(=O)(=O)c2ccc(Cl)cc2)CCS(=O)(=O)C1` (stereo unspecified) the Potency was “inactive”. For `O=C(Nc1ccon1)c1sc2ccccc2c1Cl`, the Potency was 3160 nM (active). In the case of `CC(=O)Nc1ccc(NC(=O)C(NS(=O)(=O)c2ccc3c(c2)OCCO3)C(C)C)cc1` (stereo unspecified), the Potency is reported as “inactive”. With `CC(C)(C)C(=O)CSc1ccc(S(=O)(=O)N2CCCC2)cn1` the Potency was “inactive”. In the case of `CN(C)c1cc2c(Nc3ccc4c(cnn4Cc4ccccc4)c3)ncnc2cn1`, the Potency is reported as “inactive”. With `COc1ccc(-c2csc3nc(-c4ccccc4F)oc(=O)c23)cc1OC` the Potency was “inactive”. For `O=C(c1ccc(Cl)nc1)N1CCN(S(=O)(=O)c2ccc3c(c2)OCCO3)CC1`, the Potency was “inactive”. In the case of `CCOc1ccc(N/C=C/C(=O)c2cc(OC)c(OC)c(OC)c2)cc1`, the Potency is reported as “inactive”. In the case of `O=C(NCCCN1CCOCC1)c1cc2c(s1)CCC2`, the Potency is reported as “inactive”. In the case of `Cc1cc(C)cc(OCC(=O)Nc2ccc(N3CCOCC3)cc2N2CCOCC2)c1`, the Potency is reported as “inactive”. For `Cc1nc2ccc(NC(=O)C(F)(F)F)cc2o1`, the Potency was “inactive”. In the case of `O=C(C1Cc2ccccc2CN1C(=O)c1ccco1)N1CCN(c2ccccc2)CC1` (stereo unspecified), the Potency is reported as “inactive”. In the case of `Cc1ccc(C(=O)Nc2c(C#N)c(C)c(C)n2Cc2ccccc2)cc1`, the Potency is reported as “inactive”. In the case of `CC(=O)c1c(C)[nH]c(C(=O)OCC(=O)Nc2c(C)n(C)n(-c3ccccc3)c2=O)c1C`, the Potency is reported as “inactive”. With `CN(CC(=O)NCc1ccc(Cl)cc1)S(=O)(=O)c1cccs1` the Potency was “inactive”. For `CCN(C(=O)CSc1ncnc2c1cnn2-c1ccccc1)C1CCS(=O)(=O)C1` (stereo unspecified), the Potency was “inactive”. In the case of `COc1cc(C(=O)OCC(=O)NC23CC4CC(CC(C4)C2)C3)cc(OC)c1OC`, the Potency is reported as “inactive”. In the case of `Cc1ccc(S(=O)(=O)N(C)C)cc1NC(=O)c1ccc(-n2cncn2)c([N+](=O)[O-])c1`, the Potency is reported as “inactive”. For `O=C(NC(=S)NC1CCCCC1)c1ccc(Cl)cc1`, the Potency was “inactive”. For `Cc1cccc(-c2noc(-c3ccc(F)cc3)n2)c1`, the Potency was 224 nM (active). In the case of `CC1(C)O[C@@H]2[C@H](O1)[C@@H](CO)O[C@H]2n1c(N2CCCCC2)nc2c(N)ncnc21`, the Potency is reported as “inactive”. In the case of `N#C/C(=C1/CCCN1)c1ccccn1`, the Potency is reported as “inactive”. For `C=CCn1c(=NC(=O)c2ccc(S(=O)(=O)N3CCCC3)cc2)sc2cc(NC(C)=O)ccc21`, the Potency was “inactive”. With `CS(=O)(=O)N1CCN(C(=O)Cc2ccccc2)CC1` the Potency was “inactive”. In the case of `CN(C)c1ccnc(Nc2ccc(F)cc2)c1C#N`, the Potency is reported as “inactive”. With `CC(=O)Nc1ccc(S(=O)(=O)Nc2ccc(N3CCOCC3)c(F)c2)cc1` the Potency was “inactive”. In the case of `CCC(C)NC(=O)CCCc1ccccc1` (stereo unspecified), the Potency is reported as “inactive”. For `CN1CCN(c2ccc(NC(=O)c3ccc4c(c3)[nH]c(=O)n4Cc3ccc(F)cc3)cc2)CC1`, the Potency was “inactive”. In the case of `CC(C)COC(=O)c1ccc(NC(=O)C2C3C=CC(C3)C2C(=O)O)cc1` (stereo unspecified), the Potency is reported as 2240 nM (active). With `CC(=O)NCCc1nc2cc(NC(=O)c3ccccc3)ccc2n1C` the Potency was 3550 nM (active). In the case of `Cc1cccc(NC(=O)/C=C/c2ccc3c(c2)OCO3)n1`, the Potency is reported as 562 nM (active). For `CCN(CC(=O)Nc1ccc(OC)cc1)C(=O)c1ccc(Cl)c(S(=O)(=O)N2CCCC2)c1`, the Potency was “inactive”. In the case of `c1ccc(C2CCC(N3CCC(N4CCCCC4)CC3)CC2)cc1` (stereo unspecified), the Potency is reported as “inactive”. With `Cc1ccc(NC(=O)CCNC(=O)c2ccc([N+](=O)[O-])cc2)cc1S(=O)(=O)N1CCOCC1` the Potency was “inactive”. For `COc1cccc(-c2nnc(N(C)C(=O)c3ccno3)s2)c1`, the Potency was “inactive”. For `CCOC(=O)c1c(CNCc2ccccc2F)c2sc(C)cc2n1C`, the Potency was “inactive”. For `CCOC(=O)c1c(NC(=O)CN2C(=O)NC3(CCC(C)CC3)C2=O)sc(C)c1CC` (stereo unspecified), the Potency was “inactive”. In the case of `CN(C(=O)c1ccccn1)c1nnc(-c2ccccn2)s1`, the Potency is reported as 3550 nM (active). For `CCC(C)C(N=C1NS(=O)(=O)c2ccccc21)C(=O)N1CCC(C)CC1` (stereo unspecified), the Potency was “inactive”. For `COc1ccc(C2COC(=O)C2=N)c(NC(=O)c2ccccc2)c1` (stereo unspecified), the Potency was “inactive”. In the case of `Cc1ccc(NC(=O)CN(C)C(=O)COC(=O)c2nccnc2N)cc1`, the Potency is reported as “inactive”. With `CCCOc1ccc(C(=O)NCCc2ccccc2)cc1` the Potency was 447 nM (active). For `CC(C)N(C(=O)CSc1nnc(NC2CC2)s1)c1ccccc1`, the Potency was “inactive”. With `Cc1ccccc1C(=O)NC(=S)Nc1ccc(N2CCN(C(=O)c3ccccc3)CC2)cc1` the Potency was “inactive”. For `O=C(CNC(=O)c1ccccc1Br)NNC(=O)c1cccs1`, the Potency was “inactive”. For `CCOC(=O)c1c(C)[nH]c(C2=NNC(=NC(C)COC)SC2)c1C` (stereo unspecified), the Potency was 1580 nM (active). In the case of `CSc1ccccc1N1CCN(CCCCCC(=O)NC2CCCc3ccccc32)CC1` (stereo unspecified), the Potency is reported as “inactive”. With `CCOC(=O)N1CCN(S(=O)(=O)c2ccc3c(c2)C(C)C(=O)N3)CC1` (stereo unspecified) the Potency was “inactive”. For `CCS(=O)(=O)Nc1ccc(C(=O)NCCSc2ccccc2)cc1`, the Potency was “inactive”. With `COc1ccc(-c2nc(-c3ccccc3)no2)c(OC)c1` the Potency was 3980 nM (active). For `NC(=O)Cc1ccc2sc(-c3ccccc3)nc2c1`, the Potency was 3550 nM (active). For `COc1ccc(NS(=O)(=O)c2cc(NC(=O)COc3ccccc3F)ccc2OC)cc1`, the Potency was “inactive”. For `O=C(O)C1CCN(C(=O)OCc2ccccc2)CC1`, the Potency was 4470 nM (active). In the case of `O=c1c2ccccc2nc2n1C(CSc1ccc(Cl)cc1)CN2` (stereo unspecified), the Potency is reported as “inactive”. With `COc1cc([N+](=O)[O-])ccc1NC(=O)COC(=O)CCOc1ccc(C)cc1` the Potency was “inactive”. For `COc1ccc(S(=O)(=O)N2CCN(CC(=O)N3c4ccccc4CC3C)CC2)cc1OC` (stereo unspecified), the Potency was “inactive”. For `CCOC(=O)CN(C(=O)CN1CCOCC1)c1ccc(Br)cc1`, the Potency was “inactive”. With `CCCCc1ccc(NS(=O)(=O)c2cccc(C(=O)N3CCCN(C)CC3)c2)cc1` the Potency was “inactive”. For `Cc1nn(Cc2ccc(Cl)cc2)c(Cl)c1/C=N/NC(=O)c1cccnc1`, the Potency was “inactive”. In the case of `CC(=O)N1CCOc2ccc(S(=O)(=O)N3CCC(C(=O)Nc4ccccc4F)CC3)cc21`, the Potency is reported as “inactive”. For `CCN(C(=O)COC(=O)CCOc1cccc(C)c1)c1c(N)n(Cc2ccccc2)c(=O)[nH]c1=O`, the Potency was “inactive”. With `O=C(CNc1ccccc1N1CCCC1=O)Nc1cc(Cl)ccc1-n1cncn1` the Potency was “inactive”. For `O=C(CCCc1ccccc1)NCc1ccccc1`, the Potency was “inactive”. With `Cc1ccc(C(=O)CSc2nc3ccccc3c(=O)n2N)o1` the Potency was 3550 nM (active). With `Cc1ccc(C(=O)OCC(=O)Nc2ccc(Cl)cn2)cc1S(=O)(=O)N1CCOCC1` the Potency was “inactive”. For `Cn1c(=O)c(C(=O)Nc2ncccn2)c(O)c2ccccc21`, the Potency was 3160 nM (active).
